Test results taken from PubChem BioAssay AID743088 (The Scripps Research Institute Molecular Screening Center, 2013).
Unmarked numbers belong to inactive results.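 How the source made its calls: active means binding inhibited by at least 50%, or stimulated by at least 50%, shown as inhibition of -50% or lower; inactive means the rest.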

System: Phorbol Ester
Test: radioligand displacement at 30 receptors – biochemical, Panlabs HitProfilingScreen, selectivity assay for AVPR1a antagonist project, profiling panel (AID 743088)
Details: 30 targets, at 10 µM, hits give high values

`O=C(C1CCN(c2ccc(Cl)cn2)CC1)N(CC1CC1)c1ccc(Cl)cc1` gave an inhibition of binding of -13%.
